Screening data as filed in PubChem.
Most compounds without a hit are left out; they make up all but 5.6% or so of the library.
PHOSPHO1 block: blocks human PHOSPHO1 phosphatase activity | inhibition, % at 13.3 µM | actives 1.1% (n = 290,000) | AID 1565 | recombinant PHOSPHO1, absorbance phosphatase assay | Q8TCT1; in the data active means inhibition above about 60%
Target sequence (Q8TCT1 whole entry, looked up): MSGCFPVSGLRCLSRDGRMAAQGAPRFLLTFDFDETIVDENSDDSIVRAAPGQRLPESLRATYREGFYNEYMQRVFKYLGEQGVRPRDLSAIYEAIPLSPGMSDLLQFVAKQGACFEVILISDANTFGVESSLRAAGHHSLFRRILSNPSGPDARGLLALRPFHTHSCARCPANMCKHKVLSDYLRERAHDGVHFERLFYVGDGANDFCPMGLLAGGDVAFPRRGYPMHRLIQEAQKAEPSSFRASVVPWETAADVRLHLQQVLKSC
Cardio protect: myocardial damage modulation in H9c2 cells | protection from H2O2 cell death, % at 20 µM | actives 0.63% (n = 360,000) | AID 588492 | H9c2 cardiomyocytes, H2O2 injury protection, ATPLite, 2 h;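 active means compounds giving at least 50% protection of heart cells from peroxide-induced death in the single-dose screen, raw or plate-pattern-corrected value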;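 further: 0% = DMSO wells with peroxide and 100% = DMSO wells without peroxide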
PfGluPho inh: PfG6PD (Plasmodium falciparum) enzyme inhibition; PfGluPho enzyme, NADPH resazurin-diaphorase fluorescence; inhibition, % at 20 µM; actives 0.78% (n = 350,000); AID 504690;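 active means inhibition reaching at least a set limit at 20 µM in the primary screen, cut at about 59% in these data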;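 further: 0% = DMSO wells with substrate and 100% = DMSO wells lacking glucose-6-phosphate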
ALR inh: blocks human ALR sulfhydryl oxidase activity; P55789; purified ALR, DTT oxidation, H2O2 HRP-luminol luminescence; inhibition, % (concentration not given with the values); actives 3.8% (n = 290,000);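 active means mean replicate inhibition above about 79%, with every replicate also reaching it, limit read from the data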
Target sequence (P55789 whole entry, looked up): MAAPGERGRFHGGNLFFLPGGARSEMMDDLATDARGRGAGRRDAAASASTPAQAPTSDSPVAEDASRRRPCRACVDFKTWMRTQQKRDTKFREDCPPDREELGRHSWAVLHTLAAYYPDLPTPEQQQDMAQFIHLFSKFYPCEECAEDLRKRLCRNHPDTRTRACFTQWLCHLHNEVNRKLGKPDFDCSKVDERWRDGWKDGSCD
PfM18AAP inh: blocks P. falciparum M18 aspartyl aminopeptidase | recombinant PfM18AAP, H-Glu-NHMec fluorogenic cleavage | actives 1.2% (n = 290,000) | inhibition, % at 7.35 µM | AID 1822;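 active means inhibition above the campaign mean inhibition over all tested compounds plus 3 SD, cut at about 28% in these data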;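 further: 0% = plate median of test compound wells and 100% = 2 mM ZnCl2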
The depositor's hits bear a star; x = no result given.

SMILES	PHOSPHO1 block	Cardio protect	PfGluPho inh	ALR inh	PfM18AAP inh
COc1ccc(C(=O)NCCCCNC(=O)c2ccc(OC)c(OC)c2)cc1OC	41	3	-2	-2	0
CN1C(=S)SC(N(O)C=C2C=CC(=O)C=C2)C1(C)C (configuration not stated)	12	-1	-11	x	-7
CCOC(=O)N1CCC(NC(=O)CS(=O)Cc2nc(-c3ccccc3C)oc2C)CC1 (configuration not stated)	21	-7	2	99*	-20
O=C(CCN1C(=O)/C(=C/c2ccccc2Cl)SC1=S)Nc1ccccc1C(=O)O	16	2	-16	98*	-77
CCOC(=O)C1CCN(C(=O)c2ccc3c(c2)NC(=O)/C(=C\c2ccc(C)cc2)S3)CC1	70*	-9	19	-2	3
CC(C)=NNc1nc(-c2ccc(N3C(=O)CCC3=O)cc2)cs1	-99	29	10	99*	28*
COc1ccc(CNC(=O)C2CCC(CNS(=O)(=O)c3ccccc3)CC2)cc1 (configuration not stated)	42	7	3	0	2
COc1ccc2o/c(=N/NC(=O)c3cccs3)c(C(N)=O)cc2c1	9	54*	0	0	3
O=C(Cn1cnc2c(NCc3ccccc3)ncnc21)NCc1nc2ccccc2[nH]1	x	17	-4	x	x
CCOC(=O)N1CCC(Nc2cccc(SC)c2)CC1	-2	2	14	97*	14
CC(C)N(CCCNC(=O)c1nn(C)c2c1CS(=O)(=O)c1ccccc1-2)Cc1ccccc1	30	5	-6	0	-8
CC(C)(C)c1ccc(CC(=O)N2CCC2(C)C(=O)NS(=O)(=O)c2cccc(F)c2)cc1 (configuration not stated)	x	3	x	x	x
CC1(C)CC(Cc2cccc(C(F)(F)F)c2)N(C(=O)OC(C)(C)C)C1 (configuration not stated)	x	-5	-12	x	x
CCOC(=O)CSc1nnc(SCCN2C(=O)c3ccccc3C2=O)s1	73*	49	-4	5	2
CCn1c(CCC(=O)N(C)CC(=O)Nc2cccc(F)c2)nc2cc(S(=O)(=O)N(C)C)ccc21	x	-3	-14	0	x
COc1ccc(C(C[N+](=O)[O-])c2c(C)[nH]c3ccccc23)cc1OC (configuration not stated)	-3	1	0	-17	20
COC(=O)[C@@]1(C)[C@H]2C(=O)N(C)C(=O)[C@H]2[C@H]2CN=C(SC)N21	x	16	-10	x	x
CC(C)(C)c1ccc(-c2nc3cc(N)ccc3o2)cc1	x	-22	9	99*	-5
COCCCNC(=O)c1ccccc1Oc1ccccc1	11	9	-6	98*	-18
O=C(COC(=O)C1CCC(N2C(=O)C3C4CCC(C4)C3C2=O)CC1)c1ccc(F)cc1 (configuration not stated)	16	-6	3	0	2
CC1(C)Oc2ccc3ccc(=O)oc3c2/C(=C/Nc2ccccn2)C1=O	-22	56*	9	-2	1
Cn1ccc2c(N3CCCCC3)cc3c(c21)C1CCC3O1 (configuration not stated)	x	0	x	x	x
Oc1ccc(-c2nc3ncccn3c2Nc2ccc3c(c2)OCCO3)cc1	13	5	-19	93*	8
Cc1cc(C)c(/C=C(\C#N)S(=O)(=O)c2ccccc2)[nH]1	43	-3	15	x	-4
O=C(c1ccc(NS(=O)(=O)c2ccc3[nH]c(=O)[nH]c3c2)cc1)N1CCCC(C(F)(F)F)C1 (configuration not stated)	x	-5	-9	-6	x
SMILES	PHOSPHO1 block	Cardio protect	PfGluPho inh	ALR inh	PfM18AAP inh
COc1cccc2c3c(c(=O)[nH]c12)CC(C)(C)O3	x	-5	10	14	x
Cn1cc(C(=O)N2CCCC(Nc3ccc(F)cc3)C2)c2ccccc21 (configuration not stated)	22	-1	-2	88*	-1
Cc1ccc(S(=O)(=O)NNC(=S)Nc2ccccc2)cc1	35	-9	-12	99*	11
Cc1cccc(NCc2ccc([N+](=O)[O-])s2)c1	14	-7	12	98*	3
CC(/C=C/c1ccccc1)=N\Nc1nc(-c2ccccc2)cs1	21	-13	18	-3	8
O=C(Nc1scc(-c2ccc(F)cc2)c1C(=O)O)c1ccco1	-51	-13	-7	88*	18
COc1ccc(C(O)c2ncc(-c3ccccc3Cl)[nH]2)cc1F (configuration not stated)	x	-6	x	x	x
CN(CCn1ccnc1)Cc1cn(-c2ccccc2)nc1-c1ccc2c(c1)OCO2	60*	-11	-14	x	3
NNC(=S)Nc1ccc(S(=O)(=O)N2CCOCC2)cc1	-128	3	2	98*	3
Cc1cc2ccccc2c(=O)[nH]1	10	57*	-2	-1	-6
CCOc1ccccc1NC(=O)CN1C(=O)C(C)SC(C)C1=O (configuration not stated)	28	-4	7	x	-3
O=C(CSc1n[nH]c(-c2ccccc2)n1)NC(=O)NCc1ccco1	88*	1	11	-4	12
Cc1oc(-c2ccccc2)cc1C(=O)Nc1cccc(/C=C\C(=O)O)c1	-10	4	-15	96*	-4
COc1ccc(/C=C2\SC(N)=NC2=O)cc1	34	-8	7	-3	2
N#CC1=C(N)N=C(SCc2ccccc2)C(C(N)=O)C12CCCCC2 (configuration not stated)	40	-4	-5	-8	-1
CCOC(=O)c1cc(CC)sc1NC(=O)CN1CCN(C(=O)c2ccco2)CC1	41	10	-2	46	7
Cc1c(C(=O)Nc2ccc(-c3nnc4n3CCCCC4)cc2)oc2c1ccc1ccccc12	-4	52*	21	5	-4
CN(C)c1ccc(C(=O)c2ccc(N(C)C)c(N)c2)cc1N	2	-8	11	95*	12
CC(=O)Nc1cccc(-c2ccnc3c2CC(C(=O)NCc2ccco2)O3)c1 (configuration not stated)	x	4	x	x	x
O=S(=O)(Nc1ccc(N2CCOCC2)cc1)c1ccccc1	12	-13	18	99*	19
COc1ccc(OC)c(/C=C2\Oc3cc(OCC(=O)N4CCC(C(=O)O)CC4)ccc3C2=O)c1	8	8	7	2	7
CCCNC(=O)COc1coc(CN2CCN(c3ccc(F)cc3)CC2)cc1=O	31	1	-4	16	-4
O=C(NCCN1CCN(c2ccccc2)CC1)c1cccc(Cl)c1	32	-2	3	98*	6
Oc1[nH]c2ccccc2c1N=NC(=S)N1CCOCC1	42	29	21	90*	7
N#Cc1cnc(NCc2ccc(Cl)cc2Cl)nc1	33	0	2	1	8
C=CCn1c(CCNC(=O)c2cccs2)nnc1SCC(=O)c1ccc(Cl)cc1	12	0	15	x	7
C[C@H](O)[C@@H]1C(=O)N2CCc3c([nH]c4ccccc34)[C@@H]2C[C@@H]1N(C)C(=O)Nc1cc(Cl)cc(Cl)c1	x	-22	7	x	x
